The nature of assay [1]: qHTS assay to identify small molecule antagonists of the constitutive androstane receptor (CAR) signaling pathway - cell viability counter screen (AID 1224837). Note: nearly all actives have a fitted effect of over 45% in size. The method in brief:
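Using CellTiter-Fluor, viability is scored in HepG2 cells stably carrying hCAR and a 2.2kb CYP2B6 reporter after 23 hr compound exposure across 15 concentrations, with CITCO present at 50 nM.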

The target in assay [2] is Nuclear receptor subfamily 1 group I member 3 (Homo sapiens) (UniProt Q14994). The assay can be described thus: qHTS assay to identify small molecule antagonists of the constitutive androstane receptor (CAR) signaling pathway (AID 1224838).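 Note: HepG2 cells stably expressing hCAR with CYP2B6 luciferase reporter stimulated by CITCO; nearly all actives have a fitted effect of over 40% in size.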 In a few lines: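 Reporter luminescence was quantified after 24 h exposure of hCAR/CYP2B6-2.2kb double-stable HepG2 cells to compounds at 15 concentrations in the presence of 50 nM CITCO final.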
Sequence of Nuclear receptor subfamily 1 group I member 3 (Homo sapiens) (Q14994 whole entry, looked up): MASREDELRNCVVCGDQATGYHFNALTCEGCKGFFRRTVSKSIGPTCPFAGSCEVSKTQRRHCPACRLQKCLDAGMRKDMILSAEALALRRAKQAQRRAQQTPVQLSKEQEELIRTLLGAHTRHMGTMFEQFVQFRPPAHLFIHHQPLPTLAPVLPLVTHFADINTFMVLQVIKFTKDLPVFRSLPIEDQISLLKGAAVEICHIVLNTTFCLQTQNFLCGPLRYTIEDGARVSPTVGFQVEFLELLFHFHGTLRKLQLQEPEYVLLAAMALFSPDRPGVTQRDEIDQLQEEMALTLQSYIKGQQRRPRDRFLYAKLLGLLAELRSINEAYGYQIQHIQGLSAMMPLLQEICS

The target of assay [3] is Thyrotropin receptor (Homo sapiens) (UniProt P16473). In words: qHTS assay to identify small molecule agonists of the thyroid stimulating hormone receptor (TSHR) signaling pathway (AID 1224843; calls by dose curve; note: nearly all actives have a fitted effect of over 45% in size). The method in brief: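 TSHR-HEK293 cells in agonist mode, 30 min room-temperature step, then cAMP measured by competitive HTRF (cAMP-d2 with anti-cAMP cryptate) after 1 h at room temperature. Tested at 15 concentrations in triplicate.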
Sequence of Thyrotropin receptor (Homo sapiens) (P16473 whole entry, looked up): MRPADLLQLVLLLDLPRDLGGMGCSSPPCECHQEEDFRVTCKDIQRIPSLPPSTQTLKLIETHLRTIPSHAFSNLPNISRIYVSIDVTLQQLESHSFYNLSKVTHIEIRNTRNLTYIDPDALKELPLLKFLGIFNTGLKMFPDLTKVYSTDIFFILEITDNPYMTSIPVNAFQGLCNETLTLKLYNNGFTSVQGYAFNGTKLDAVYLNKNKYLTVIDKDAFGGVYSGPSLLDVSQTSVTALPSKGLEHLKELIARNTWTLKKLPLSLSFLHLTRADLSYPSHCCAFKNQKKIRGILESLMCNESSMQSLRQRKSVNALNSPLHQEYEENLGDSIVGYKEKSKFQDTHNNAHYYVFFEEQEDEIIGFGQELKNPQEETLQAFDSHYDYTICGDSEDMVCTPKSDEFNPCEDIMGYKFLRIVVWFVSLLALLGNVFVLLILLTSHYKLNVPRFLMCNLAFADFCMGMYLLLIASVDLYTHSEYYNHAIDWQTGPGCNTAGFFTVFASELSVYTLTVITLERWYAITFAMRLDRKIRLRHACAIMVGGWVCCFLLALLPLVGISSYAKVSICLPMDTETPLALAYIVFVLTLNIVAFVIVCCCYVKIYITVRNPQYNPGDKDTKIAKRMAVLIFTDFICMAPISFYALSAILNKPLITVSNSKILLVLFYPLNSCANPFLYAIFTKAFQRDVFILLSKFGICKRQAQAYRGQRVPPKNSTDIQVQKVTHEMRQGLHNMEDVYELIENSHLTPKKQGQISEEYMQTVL
In general terms: qHTS replaces the single test concentration by a dilution series.

Assay [4] can be described thus: qHTS assay to identify small molecule agonists of the hypoxia (HIF-1) signaling pathway - cell viability counter screen (AID 1224844; calls by dose curve; note: nearly all actives have a fitted effect of over 50% in size). The method in brief:
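Multiplexed with the HRE beta-lactamase assay, this viability read used CellTiter-Glo luminescence (30 min, RT) on HRE-bla ME-180 cells treated 17 hrs with compounds in 0.5% dialyzed FBS medium.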

Assay [5] in a line: qHTS assay to identify small molecule agonists of H2AX (AID 1224845; active = well fitted activation curve with a large enough effect in the signal ratio in the repeat runs, not every such curve was filed as active; the % refers to the signal ratio). In a few lines: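 Wild-type CHO-K1 cells, plated overnight, exposed 3hr at 37C to 15 concentrations (0.76% DMSO final). Lysed, then HTRF anti-pH2AX (S139) cryptate and anti-H2AX-d2 antibodies, 24 hr room temperature; 665/620 nm emission read.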
A short description of assay [6]: qHTS assay to identify small molecule agonists of the hypoxia (HIF-1) signaling pathway (AID 1224846; active = well fitted activation curve with a large enough effect in the signal ratio in the repeat runs, not every such curve was filed as active; the % refers to the signal ratio). In a few lines: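 Hypoxia-pathway activation was scored as increased beta-lactamase from an HRE-controlled reporter in ME-180 cells; plated at 2,000 cells per well with 0.5% dialyzed FBS, they were exposed 17 hrs to compounds and then given CCF4-AM.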
A short description of assay [7]: qHTS assay to identify small molecule agonists of H2AX - cell viability counter screen (AID 1224847; calls by dose curve; note: top concentration of the series differs between compounds; nearly all actives have a fitted effect of over 30% in size). The method in brief: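 CHO-K1 wt, 1000 cells/well, o/n 37C; cpds 15 conc, 3 h 37C, 0.76% DMSO; CellTiter-Glo, 30 min RT, luminescence.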
The nature of assay [8]: qHTS RealTime-Glo MT Cell Viability Assay in HepG2 cells - 24 hour (AID 1224867). Note: nearly all actives have a fitted effect of over 50% in size. The method in brief:
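HepG2 cells (600/well) were dispensed with RealTime-Glo reagents, incubated 5 h at 37 °C, then treated with compounds in DMSO for up to 40 h. Nonlytic NanoLuc luminescence reflecting viable cells was read at each stated time point.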

Assay [9] in a line: qHTS RealTime-Glo MT Cell Viability Assay in HEK293 cells - 32 hour (AID 1224868). Note: top concentration of the series differs between compounds; nearly all actives have a fitted effect of over 50% in size. In a few lines:
(§1)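 HEK293 cells seeded with NanoLuc/prosubstrate reagent, rested 5 h at 37 C, then dosed and kept at 37 C up to 40 h. Nonlytic real-time luminescence from viable cells read at 0, 8, 16, 24, 32 and 40 h.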

Assay [10] is described as follows: A CellTox Green Cytotoxicity Assay to monitor cytotoxicity in HEK293 cells - 0 hour (AID 1224869). Note: nearly all actives have a fitted effect of over 50% in size. The method in brief: (§2)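 Seeding of HEK293 cells together with cytotoxicity dye preceded a 5 h incubation at 37 C/5% CO2. Test compounds in DMSO were then added and fluorescence monitored across 40 h.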
Assay [11] is described as follows: qHTS RealTime-Glo MT Cell Viability Assay in HepG2 cells - 40 hour (AID 1224870). Note: nearly all actives have a fitted effect of over 50% in size. The method in brief: (§3)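 HepG2 cells (600/well) mixed with RealTime-Glo MT reagent, settled 5 h at 37 C/5% CO2 before compound addition. Nonlytic NanoLuc luminescence from viable-cell prosubstrate reduction read repeatedly during 40 h treatment at 37 C.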
A short description of assay [12]: A CellTox Green Cytotoxicity Assay to monitor cytotoxicity in HEK293 cells - 40 hour (AID 1224871). Note: nearly all actives have a fitted effect of over 45% in size. The method in brief:
as §2

A short description of assay [13]: qHTS RealTime-Glo MT Cell Viability Assay in HEK293 cells - 16 hour (AID 1224872). The method in brief:
as §1

Assay [14] is described as follows: qHTS RealTime-Glo MT Cell Viability Assay in HepG2 cells - 8 hour (AID 1224873). Note: nearly all actives have a fitted effect of over 55% in size. In a few lines:
as §3

For assay [15], the target named is Nuclear receptor subfamily 1 group I member 3 (Homo sapiens) (UniProt Q14994). In words: qHTS assay to identify small molecule agonists of the constitutive androstane receptor (CAR) signaling pathway (AID 1224839).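 For activation: HepG2 cells stably carrying human CAR and a CYP2B6 luciferase reporter.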 Note: nearly all actives have a fitted effect of over 15% in size. Note: potency is the fitted concentration of half-maximal effect. The method in brief:
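Luminescence read-out (ONE-Glo, 30 min, room temperature) from double-stable HepG2-CYP2B6-hCAR cells exposed 24 h to 15-point compound series in presence of 0.75 uM PK11195 final.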

Assay [16] can be described thus: qHTS assay to identify small molecule antagonists of the estrogen related receptor signaling pathway with the pleiotropic PPARgamma coactivator (PGC) from Tox21 10K library (AID 1224841; call rule not given here). In a few lines: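 Each well held 2,000 PGC/ERR cells, pre-incubated six hours (37 C, 5% CO2). Test substances in DMSO were added by pin tool and left for 18 h at 37 C before luciferase detection by One-Glo.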

The nature of assay [17]: qHTS assay to identify small molecule agonists of the estrogen related receptor signaling pathway with the pleiotropic PPARgamma coactivator (PGC) from Tox21 10K library (AID 1224842). Note: nearly all actives have a fitted effect of over 15% in size. The method in brief:
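PGC/ERR reporter cell line, 2,000 cells per well, incubated 6 h at 37 C before 23 nL compound in DMSO was added. After 18 h at 37 C, One-Glo luminescence read following 30 min at room temperature.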

A short description of assay [18]: qHTS assay to identify small molecule antagonists of the estrogen related receptor (ERR) signaling pathway from Tox21 library (AID 1224848). Note: nearly all actives have a fitted effect of over 50% in size. In a few lines: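 ERR reporter cell line (from NTP) seeded 2,000 cells/well, rested 6 h at 37 C/5% CO2, then pin-dosed with compounds in DMSO. After 18 h at 37 C, ONE-Glo added; luminescence read after 30 min at room temperature.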

Assay [19] is described as follows: qHTS assay to identify small molecule agonists of the estrogen related receptor (ERR) signaling pathway from Tox21 library (AID 1224849; calls by dose curve; note: nearly all actives have a fitted effect of over 15% in size). The following applies: ERR reporter cell line, ONE-Glo luciferase, 18 h. The method in brief: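 Six hours post-seeding at 37 C/5% CO2, ERR cells receive DMSO-solubilised compounds; after 18 h at 37 C, ONE-Glo reagent is applied and luminescence recorded.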

A short description of assay [20]: qHTS assay to identify small molecule antagonists of the estrogen related receptor signaling pathway with the pleiotropic PPARgamma coactivator (PGC) from Tox21 10K library - cell viability counter screen (AID 1224840; active = well fitted cell-killing curve with a large enough effect in the repeat runs, not every such curve was filed as active; note: nearly all actives have a fitted effect of over 40% in size). In a few lines: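 Here the PGC/ERR cells serve as a cytotoxicity control: they are exposed to compounds for 17.5 hours at 37 C, and live-cell signal is quantified using CellTiter-Fluor fluorescence.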

Where “and” joins values, the source holds several entries; their conditions need not be identical. Identical values can stand only once. Records with an inconclusive call do not appear. Some compounds were tested as several samples or in several runs, with calls that do not always agree. Calls of active or inactive are those of the source. Unless noted, calls come from the whole dose curve; as a rule, active = well fitted curve in the direction sought with a large enough effect in the repeat runs; inconclusive = weak or mixed curves; inactive = no such curve, though single readings can be large; an effect the other way counts as inactive or inconclusive.
% is set by controls: 0 for no effect and ±100 for the full control effect.

Consider `CC1C=[C-]C=C1.[C-]#[O+].[C-]#[O+].[C-]#[O+].[Mn]`, for which the Potency result in assay [1], in assay [2], in assay [3], in [4], in assay [5] and in [7] was “inactive” in each case. For the same compound, the Potency result in [9], in assay [10] and in [12] was “inactive” each time. Moreover, the compound was called inactive in [6], in assay [8], in assay [11], in assay [13] and in [14].
On to `Nc1ccc(Oc2ccc(N)cc2)cc1`, for which the Potency result in [1], in [2], in assay [15], in assay [16], in [3] and in assay [4] was “inactive” throughout. The Potency entry in [5], in assay [7], in assay [18], in assay [9], in assay [10] and in [12] was “inactive” in each case. Further, the compound was called inactive in [17], in assay [6], in assay [8], in assay [11], in assay [13] and in [14]. Further, in assay [19] (at 92.4 µM (top of the series)), the activity change, positive = activation was -8.13% (inactive) and -18.8% (inactive).
Consider `Clc1ccc(Cl)cc1`, for which the Potency result in assay [1], in assay [2], in assay [15], in assay [3], in assay [4] and in assay [5] was “inactive” each time. Further, the Potency result in assay [9], in [10] and in assay [12] was “inactive” in each case. Further, the call in [6], in assay [8], in assay [11], in assay [13] and in assay [14] was inactive.
With `CC1OC(C)OC(C)O1` (stereo not given), the Potency result in [1], in assay [16], in assay [4], in [5], in assay [18] and in assay [9] was “inactive” each time. The Potency entry in assay [10] and in [12] was “inactive” in each case. Further, the compound was called inactive in assay [17], in [6], in assay [8], in assay [11], in assay [13] and in [14]. In addition, the values for the activity change, positive = activation in assay [19] (at 42.5 µM (top of the series)) and in [19] (at 92.4 µM (top of the series)) were 4.56% (inactive) and 4.37% (inactive), respectively.
Turning to `CCCCCOC(=O)c1ccccc1C(=O)OCCCCC`, the Potency entry in assay [1], in [2], in [15], in [4], in assay [5] and in assay [9] was “inactive” throughout. Besides, the Potency result in assay [10] and in [12] was “inactive” throughout. Also, the outcome in assay [6], in [8], in assay [11], in assay [13] and in assay [14] was inactive.
`O=[N+]([O-])c1ccc(Oc2ccc(Cl)cc2Cl)cc1`: the Potency result in assay [2], in [20], in assay [16], in [3], in assay [4] and in assay [5] was “inactive” throughout. In addition, the Potency entry in assay [18], in assay [10] and in assay [12] was “inactive” throughout. The Potency in assay [15] was 54.8 µM (active) and inactive. For the same compound, the call in assay [17], in assay [6], in [8] and in assay [14] was inactive. The activity change, positive = activation in [19] (at 92.4 µM (top of the series)) is -5.45% (inactive) and -4.04% (inactive).
In the case of `O=S(=O)(c1ccc(O)cc1)c1ccc(O)cc1`, the Potency result in assay [1], in [2], in [15], in assay [4], in assay [5] and in assay [7] was “inactive” each time. Besides, the Potency result in [9], in assay [10] and in assay [12] was “inactive” throughout. Also, the compound was called inactive in assay [6], in assay [8], in [11], in assay [13] and in assay [14].
Take `CCOP(=S)(OCC)Oc1cnc2ccccc2n1`: the Potency result in assay [1], in [2], in [3], in assay [4], in assay [5] and in [9] was “inactive” throughout. The Potency result in assay [10] and in [12] was “inactive” each time. The Potency result in [15] was “inactive and 30.6 µM (active)”. In addition, the result in assay [6], in assay [8], in assay [11], in assay [13] and in assay [14] was inactive.
With `CC(C)OC(=O)Nc1cccc(Cl)c1`, the Potency entry in [1], in [20], in [16], in assay [3], in assay [4] and in assay [5] was “inactive” each time. Also, the Potency entry in [18], in [9], in [10] and in assay [12] was “inactive” throughout. Moreover, the compound was classed as inactive in assay [17], in [6], in assay [8], in assay [13] and in assay [14]. Moreover, the activity change, positive = activation in assay [19] (at 92.4 µM (top of the series)) was 3.6% (inactive).

(Values after PubChem BioAssay (Tox21).)
